# Shown are actives, neighbours in structure and some others; about 6.9% of the full set was active somewhere.
# NS3h inh CB: HCV NS3 helicase inhibitors, primary screen, biochemical, fluorescence polarization, ChemBridge library; Hepatitis C virus NS3 helicase; inhibition, % at 100 µM; NS3h Cy5-dT15 DNA binding; 16,000 tested, 1.6% active;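 active means inhibition above the average over every tested compound plus 3 SD, cut at about 40% in these data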
# Cy5 interf NS3h: Cy5 fluorescence quenchers or enhancers, artefact control for HCV NS3 helicase inhibitor project, biochemical, ChemBridge library, Cy5 readout; fluorescence interference ratio at 100 µM; 16,000 tested, 6% active; Cy5-dT15 DNA with NS3h, fluorescence interference; actives lie on both sides; signal over control mean, under 1 quenches; AID 720488, 2013;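 active means compound fluorescence over control fluorescence at most 0.8, a quencher, or at least a set upper limit, an enhancer; inactive means ratio between 0.8 and the set upper limit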
# Starred values were filed as active, the others as inactive.
SMILES,NS3h inh CB,Cy5 interf NS3h
C=CCN1C(=O)c2ccccc2C1(O)c1ccc(OC)cc1 (stereo not given),9,0.74*
Cc1ccc(C)n1-c1ccc(Nc2ccccc2)cc1,-1,0.82
Cc1ccc(S(=O)(=O)N2CCCC2)cc1,-4,1
O=[N+]([O-])c1ccc2c(c1)ONC(c1ccc(Cl)cc1)=N2,22,0.67*
O=[N+]([O-])c1cccc(-c2ccc(CO)o2)c1,-3,0.95
O=c1c(Oc2ccc(Cl)cc2Cl)c(C(F)(F)F)oc2cc(O)ccc12,6,0.89
COCCNC(=O)c1ccc(CN(c2ccccc2)S(C)(=O)=O)cc1,18,0.72*
Cc1cc(Nc2ccc(C)c(Cl)c2)n2ncnc2n1,15,0.74*
C=C(C)Cn1c(-c2ccc(C(C)(C)C)cc2)n[nH]c1=S,12,0.99
O=C(NC(=S)Nc1cc([N+](=O)[O-])cc(Cl)c1O)c1cccnc1,4,1
CSc1ccc(S(=O)(=O)N(CC(=O)Nc2ccc(C)cc2C)c2ccc(C)cc2)cc1,8,1
CCOC(=O)CCc1c(C)nc2cc(-c3cccc(F)c3)[nH]n2c1=O,7,1.1
COc1cc(/C=c2\sc3nc4ccccc4n3c2=O)ccc1OC(=O)c1cccs1,-2,0.98
CC(=O)c1ccc(NC(=S)NC(NC(=O)c2cccc(C)c2)C(Cl)(Cl)Cl)cc1 (stereo not given),8,1
CN(C)c1ccc(NC(=O)c2ccccc2Cl)cc1,10,1.1
COc1ccc(NC(=O)CN(c2ccc(Cl)cc2)S(=O)(=O)c2ccccc2)cc1,11,1
CC(C)OC(=O)C1C(=O)CC(C)(O)C(C(=O)OC(C)C)C1c1ccc(F)cc1 (stereo not given),9,1.1
O=C(Nc1cccc(Cl)c1)Nc1nnc(/C=C/c2ccccc2Cl)s1,-15,1
CCN(CC)c1ccc(NC(=O)c2cccc(Cl)c2Cl)cc1,7,1.1
Cc1ccc2oc(-c3cccc(N)c3C)nc2c1,9,0.56*
COc1cc([N+](=O)[O-])ccc1N1C(=O)C2C3C=CC(C4CC34)C2C1=O (stereo not given),9,0.75*
O=C(Cc1ccccc1)Nc1ccc(-c2nc3ccccc3s2)c(O)c1,4,1.2*
O=C(NC(=S)Nc1cccc(Cl)c1)c1ccco1,-1,0.99
Cc1[nH]c2c(Cl)cccc2c(=O)c1CN1CCCC1,-10,0.97
CS(=O)(=O)c1ccc2nc(NC(=O)c3ccc(Cl)c(Cl)c3)sc2c1,-26,0.71*
SMILES,NS3h inh CB,Cy5 interf NS3h
O=C(CSc1ncn(-c2ccccc2)n1)c1ccc(Br)cc1,4,0.99
O=C(O)CCCc1nc2ccccc2[nH]1,1,0.73*
Cc1cccc(N2C(=O)NC(=O)/C(=C\c3ccc(OCc4cccc(C(=O)O)c4)cc3)C2=O)c1,16,1.3*
O=C(c1cc(I)ccc1Cl)N1CCN(c2ccc([N+](=O)[O-])cc2)CC1,3,1
COc1ccc(/C=C/C(=O)N2CCCCCC2)cc1Br,3,0.96
COc1ccc(C2CC(C(F)(F)F)n3ncc(C(=O)N4CCN(Cc5ccccc5)CC4)c3N2)cc1OC (stereo not given),9,0.61*
O=c1[nH]c(=O)n(-c2ccc(Br)cc2)c(O)c1C=C1C=CC=N1,-2,0.83
O=[N+]([O-])c1cc(/C=N\N2CCN(Cc3ccc(Cl)cc3)CC2)ccc1Cl,8,1.1
COC(=O)c1ccccc1NC(=O)c1cc2nc(-c3ccccc3)cc(C)n2n1,14,0.73*
Cc1ccc(C(=O)N/C(=C\c2cccc([N+](=O)[O-])c2)c2nc(=S)[nH][nH]2)cc1,12,0.9
C=CCCCC(=O)Nc1ccc(Cl)cc1Cl,10,0.97
COC(=O)c1cc(N2C(=O)C3C4C=CC(C5CC45)C3C2=O)ccc1Cl (stereo not given),8,0.69*
CCn1c(-c2ccc([N+](=O)[O-])cc2)n[nH]c1=S,-3,0.98
COc1ccc(NC(=O)CN2C(=O)/C(=C/c3cccc(Br)c3)SC2=S)cc1,-1,1
O=C(NC(=S)Nc1nc(-c2ccccc2)cs1)c1ccc(Cl)cc1,8,1
O=C1NN(c2ccccc2)C(=O)/C1=C/c1ccc(OCc2ccccc2F)cc1,14,1
CC(=O)Nc1cccc(Oc2ccc3c(c2)C(=O)N(c2ccccc2)C3=O)c1,8,0.99
CC(C)Cc1cc(C(=O)O)c2ccccc2n1,-6,0.87
O=C(CSC1CC(=O)N(c2cccc(Br)c2)C1=O)Nc1ccc(Cl)cc1 (stereo not given),43*,0.79*
O=C(NCC1CCCO1)C(=O)Nc1ccccc1F (stereo not given),2,0.99
O=c1c2ccccc2nc2ccc3nnnn3n12,-13,0.73*
NC1=NC(=O)/C(=C/c2ccccc2OCc2ccc([N+](=O)[O-])cc2)S1,-7,0.97
O=C(CCN1C(=O)c2ccccc2C1=O)Nc1ccccc1C(=O)N1CCCC1,3,0.7*
O=C(Oc1ccccc1C(=S)N1CCOCC1)c1ccc([N+](=O)[O-])cc1,2,0.89
CCN(CC)c1ccc(C(=O)Nc2nccs2)cc1,13,0.98
SMILES,NS3h inh CB,Cy5 interf NS3h
CN(C)c1cccc(C(=O)NC2CCCCCC2)c1,8,1.1
CCOC(=O)c1ccc(NC(=O)c2ccc(OCC(C)C)cc2)cc1,-3,0.99
CC(=O)n1cc(Nc2ccccc2O)c2ccccc21,4,1
COc1ccc(C(=O)NCc2ccccc2C)cc1,4,1
O=C(NCCN1CCN(Cc2ccccc2)CC1)C(=O)Nc1ccc(Cl)cc1,1,1
Cc1ccc(S(=O)(=O)N2CCC(O)CC2C)cc1 (stereo not given),20,0.74*
CC12c3ccccc3C(C)(c3ccccc31)C1C(=O)N(c3ccc(C(=O)O)cc3)C(=O)C12 (stereo not given),14,0.72*
COC(=O)c1c(C)oc2ccc(OCc3c(F)cccc3Cl)cc12,10,0.91
Cc1ccc(NC(=S)NC(=O)C(=O)Nc2ccccc2)cc1,10,0.72*
O=c1oc(-c2ccccc2Cl)nc2ccc(-c3ccc4nc(-c5ccccc5Cl)oc(=O)c4c3)cc12,1,0.69*
CN1C(=O)C(=Cc2ccc(-c3ccc(Cl)c(C(=O)O)c3)o2)C(=O)N(C)C1=O,23,1.1
COc1ccc(CC(=O)O/N=C(/N)c2ccccn2)cc1OC,0,1.1
COc1ccc(C2=N/C(=C/c3ccc([N+](=O)[O-])cc3)C(=O)N2c2ccc(O)cc2)cc1,16,0.79*
O=C(Cc1cccc2c(S(=O)O)cccc12)NC(c1ccccc1)c1ccccc1,8,1
C/C(=N/N=C(\C)c1cccs1)C1C(=O)c2ccccc2C1=O,4,1
Cc1cc(C)c2oc(-c3cccc(NC(=S)NC(=O)c4ccco4)c3)nc2c1,3,0.95
O=C(NCC1CCCO1)c1cc2n(n1)C(C(F)(F)F)CC(c1cccs1)N2 (stereo not given),4,1
COc1cc(C(=O)N2CCN(c3cccc(Cl)c3)CC2)c([N+](=O)[O-])cc1OC,19,0.67*
CCOC(=O)C1=C(O)/C(=C/c2ccc(O)cc2)SC1=Nc1cccc(Cl)c1,63*,1.1

# Screening results: PubChem, Milwaukee Institute for Drug Discovery
